Among the data in PubChem BioAssay (NCATS) are Potency, max response and outcome values, retold here.

Values joined by “and” are separate entries in the source; they are usually repeats but may differ in a detail not shown here. Identical values can stand only once. Results filed as inconclusive are left out. A structure can be active in one record and inactive in another. Values without a mark were called inactive. Active and inactive are the calls of the source. Calls come from the whole dose curve; as a rule, active = well fitted curve in the direction sought with a large enough effect; inconclusive = small, poorly fitted or top-dose-only effect, or another doubt; inactive = no such curve, though single readings can be large; an effect the other way counts as inactive or inconclusive.

In one assay the test system is HEK293. The assay can be described thus: Cytotoxic Profiling of Annotated Libraries Using Quantitative High-Throughput Screening (AID 1296008). For max response: % is set by controls: 0 for no effect and ±100 for the full control effect. Note: nearly all actives have a fitted effect of over 60% in size. Note: potency is the fitted concentration of half-maximal effect. Conditions: Five cell lines viability, CellTiter-Glo ATP luminescence, 48-72 h; max response: hits give low values. The method, boiled down: (§1)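 Cytotoxicity was measured as CellTiter-Glo ATP luminescence, read after 10 min at room temperature. Compound treatment of the cells lasted 48 or 72 hr at 37 degrees Celsius in a qHTS format.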
A general note: Cellular ATP, detected with luciferase, serves as a proxy for viable cell number.

Another assay has as its system HaCat. The description is as above. The following applies: Five cell lines viability, CellTiter-Glo ATP luminescence, 48-72 h; max response: hits give low values. The method, boiled down: as §1
In the next assay the test system is KB-3-1. The assay is described as above. The following applies: Five cell lines viability, CellTiter-Glo ATP luminescence, 48-72 h; max response: hits give low values. The method, boiled down:
as §1

Assay [1] deals with NIH3T3. The description is as above. Conditions: Five cell lines viability, CellTiter-Glo ATP luminescence, 48-72 h; max response: hits give low values. The method, boiled down: as §1
In a further assay the test system is MKL-1. The experiment in a line: qHTS assay to identify novel small-molecules to repurpose for Merkel cell carcinoma treatment (AID 1296009). Note: nearly all actives have a fitted effect of over 60% in size. Note: potency is the fitted concentration of half-maximal effect. The following applies: MCC and control cell lines, CellTiter-Glo viability, 72 h; series mostly up to 46 µM. In a few lines:
(§2)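 After compound transfer in DMSO, plates were kept 72 hr at 37 degree celsius. Luminescent ATP signal from CellTiter-Glo served as viability measure, normalized against DMSO and no-cell controls.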
(In qHTS, concentration-response curves come from the screen itself.)

The next assay relates to UISO. The description is as above. Conditions: MCC and control cell lines, CellTiter-Glo viability, 72 h; series mostly up to 46 µM. In a few lines: as §2
The next assay deals with CRL-7250. The assay can be described thus: Cytotoxic Profiling of Annotated Libraries Using Quantitative High-Throughput Screening (AID 1296008). For max response: % is set by controls: 0 for no effect and ±100 for the full control effect. Note: nearly all actives have a fitted effect of over 60% in size. Note: potency is the fitted concentration of half-maximal effect. The following applies: Five cell lines viability, CellTiter-Glo ATP luminescence, 48-72 h; max response: hits give low values. In a few lines: as §1
Another assay deals with MCC-13. The experiment in a line: qHTS assay to identify novel small-molecules to repurpose for Merkel cell carcinoma treatment (AID 1296009). Note: nearly all actives have a fitted effect of over 60% in size. Note: potency is the fitted concentration of half-maximal effect. Conditions: MCC and control cell lines, CellTiter-Glo viability, 72 h; series mostly up to 46 µM. In a few lines:
as §2

A further assay concerns WaGa. Described as above. The following applies: MCC and control cell lines, CellTiter-Glo viability, 72 h; series mostly up to 46 µM. In a few lines:
as §2

A further assay concerns CASKI. The experiment in a line: Primary qHTS to identify gynecologic anti-cancer compounds using libraries of approved drugs and bioactive compounds (AID 1345084). Note: nearly all actives have a fitted effect of over 55% in size. Note: potency is the fitted concentration of half-maximal effect. The following applies: Gynecologic cancer cell panel viability, ATPlite luminescence, 48 h; series mostly up to 57.5 µM. The method, boiled down: (§3)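 Cells, 1,000 per well, were allowed to settle for 16 h at 37 C before compound addition. Five concentrations were tested for 48 h, and viability was read by ATPlite luminescence after 15 min at room temperature.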

The next assay relates to Es-2. Described as above. Conditions: Gynecologic cancer cell panel viability, ATPlite luminescence, 48 h; series mostly up to 57.5 µM. In a few lines:
as §3

A further assay relates to HeLa. The assay is described as above. The following applies: Gynecologic cancer cell panel viability, ATPlite luminescence, 48 h; series mostly up to 57.5 µM. The method, boiled down: as §3
The next assay relates to MCC-26. The assay can be described thus: qHTS assay to identify novel small-molecules to repurpose for Merkel cell carcinoma treatment (AID 1296009). Note: nearly all actives have a fitted effect of over 60% in size. Note: potency is the fitted concentration of half-maximal effect. The following applies: MCC and control cell lines, CellTiter-Glo viability, 72 h; series mostly up to 46 µM. The method, boiled down: as §2
The next assay has as its system MKL-2. The assay is described as above. The following applies: MCC and control cell lines, CellTiter-Glo viability, 72 h; series mostly up to 46 µM. The method, boiled down: as §2
The subject of a further assay is C33A. The experiment in a line: Primary qHTS to identify gynecologic anti-cancer compounds using libraries of approved drugs and bioactive compounds (AID 1345084). Note: nearly all actives have a fitted effect of over 55% in size. Note: potency is the fitted concentration of half-maximal effect. Conditions: Gynecologic cancer cell panel viability, ATPlite luminescence, 48 h; series mostly up to 57.5 µM. The method, boiled down:
as §3

The subject of assay [2] is NIH3T3. The assay can be described thus: qHTS assay to identify novel small-molecules to repurpose for Merkel cell carcinoma treatment (AID 1296009). Note: nearly all actives have a fitted effect of over 60% in size. Note: potency is the fitted concentration of half-maximal effect. Conditions: MCC and control cell lines, CellTiter-Glo viability, 72 h; at 44.8 µM (top of the series) unless noted. The method, boiled down:
as §2

A further assay deals with TAB165. The assay can be described thus: qHTS profiling for inhibitors of Plasmodium falciparum proliferation (AID 504749). The following applies: P. falciparum in erythrocytes, SYBR Green DNA, 72 h; series mostly up to 28.7 µM. The method, boiled down: (§4)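 Three-day growth assay of blood-stage parasites in erythrocytes (0.3% parasitemia, 2.5% hematocrit) at 37 C, 5% CO2, quantified by SYBR Green DNA staining after overnight detergent lysis.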

For another assay, the system named is W2. The description is as above. The following applies: P. falciparum in erythrocytes, SYBR Green DNA, 72 h; series mostly up to 28.7 µM. In a few lines: as §4

Take `COc1ccc(Nc2cc(-c3cnc(N)nc3)nc(N3CCOCC3)n2)cn1`: the Potency in the assay with HEK293 is 1.87 µM (active); in the assay with HaCat it was 2.64 µM (active); with KB-3-1, 2.96 µM (active); with NIH3T3 [1] it was 3.32 µM (active); in the assay with UISO, 4.18 µM (active). In the assay on MKL-1, the Potency result is “inactive”.

Consider `C=CC(=O)Nc1ccc2ncnc(Nc3ccc(OCc4cccc(F)c4)c(Cl)c3)c2c1`, for which the Potency in the assay on CRL-7250 is 14.6 µM (active); with HaCat, 1.87 µM (active) and 580 nM (active); with KB-3-1, 9.35 µM (active); with MCC-13 it was 3.72 µM (active); with MKL-1 it was 0.118 µM (active); in the assay on WaGa, 0.0332 µM (active). Besides, the Potency in the assay with CASKI is 14.1 µM (active). For the same compound, the Potency result in the assay on Es-2 and in the assay on HeLa was “inactive” each time.

As for `CN(C)c1ccc2cc(C(=O)N[C@@H](CCCN=C(N)CCl)C(=O)NCc3ccccc3)ccc2c1`, the values for the Potency with CRL-7250, in the assay with MKL-2 and in the assay on UISO were 18.7 µM (active), 26.4 µM (active) and 13.2 µM (active), respectively. Further, the max response in the assay with HaCat was -9.24%; in the assay with NIH3T3 [1], -19.2%. Also, the Potency result with MCC-13 and in the assay on MCC-26 was “inactive” throughout.

`C[C@@H](Cc1cc2c(c(C(N)=O)c1)N(CCCO)CC2)NCCOc1ccccc1OCC(F)(F)F`: the Potency with CRL-7250 is 20.6 µM (active). Besides, the max response with KB-3-1 is -7.67%. Besides, the Potency entry with MCC-13, in the assay with MCC-26, in the assay on MKL-1, with MKL-2, with UISO and in the assay with WaGa was “inactive” throughout.

With `Cc1nc(NC(=O)N2CCC[C@@H]2C(N)=O)sc1-c1ccnc(C(C)(C)C(F)(F)F)c1`, the Potency with HEK293 was 14.8 µM (active); with HaCat, 3.32 µM (active); in the assay with KB-3-1, 8.33 µM (active); with NIH3T3 [1], 16.6 µM (active). The Potency entry with MCC-13, in the assay with MCC-26 and in the assay on MKL-1 was “inactive” throughout.

As for `O=C(Nc1nnc(-c2ccco2)o1)c1cc(-c2ccccc2)nc2ccccc12`, the Potency with CRL-7250 is 16.6 µM (active). The max response with HaCat is -46%. Besides, in the assay on MCC-26, the Potency result is “inactive”.

Regarding `Cn1cc(-c2ccc3ncc(Cc4ccc5ncccc5c4)n3n2)cn1`, the max response with HEK293 is 4.11%; with HaCat, -43.1%; in the assay on KB-3-1, 8.56% and 1.39%. Moreover, the Potency in the assay on HaCat is 20.6 µM (active). Moreover, the Potency result in the assay with MCC-13, in the assay on MCC-26, in the assay with MKL-1, with MKL-2, in the assay on UISO and in the assay with WaGa was “inactive” throughout.

On to `N#Cc1c(C2CCNCC2)cc(-c2c(O)cccc2OCC2CC2)nc1N`, for which, in the assay with HEK293, the Potency was 20.9 µM (active). The max response with HaCat was -15.5%; with KB-3-1, -14.2%; in the assay on NIH3T3 [1], -27%. In addition, the Potency entry in the assay with MCC-13, with MKL-1, in the assay on C33A, in the assay with Es-2 and in the assay on HeLa was “inactive” in each case.

On to `COc1ccc(S(=O)(=O)Nc2cc(-c3c(O)ccc4ccccc34)c(O)c3ccccc23)cc1`, for which the max response in the assay on CRL-7250 is -21.5%; in the assay on HaCat, -11.6%. The call in the assay with NIH3T3 [1] and in the assay with NIH3T3 [2] was inactive. Moreover, the Potency entry in the assay with MCC-13 and in the assay with MCC-26 was “inactive” each time. Besides, the Potency in the assay with MKL-2 was 26.4 µM (active); in the assay with UISO, 0.166 µM (active).

`C=CC(=O)N1CCc2ccc(-n3c(=O)ccc4cnc5ccc(-c6cnn(C)c6)cc5c43)cc21`: the Potency in the assay with CRL-7250 was 3.72 µM (active); with KB-3-1 it was 4.18 µM (active); with MKL-1, 1.87 µM (active); in the assay with MKL-2, 1.87 µM (active); in the assay on UISO it was 6.62 µM (active).

`CC(=O)ON=C1C(c2c(O)[nH]c3cc(Br)ccc23)=Nc2ccccc21`: the Potency in the assay with HEK293 was 14.8 µM (active). Besides, the max response in the assay with HaCat was -13.8%; with KB-3-1, -15.3%. The Potency result in the assay on MCC-13, with MCC-26 and with MKL-2 was “inactive” in each case.

In the case of `C#CCC(Cc1cnc2nc(N)nc(N)c2n1)c1ccc(C(=O)N[C@@H](CCC(=O)O)C(=O)O)cc1` (stereo partly specified), the Potency with HEK293 is 0.0418 µM (active); with HaCat it was 3.32 µM (active); with KB-3-1, 0.146 µM (active); in the assay on NIH3T3 [1], 0.332 µM (active); with WaGa it was 0.526 µM (active). Besides, the Potency result in the assay with MCC-26 and with MKL-2 was “inactive” each time.

As to `CC(C)c1cc(C(C)C)c(CC(=O)NS(=O)(=O)Oc2c(C(C)C)cccc2C(C)C)c(C(C)C)c1`, the max response in the assay on CRL-7250 is 4.74% and 1.75%; in the assay on HaCat it was 0.698% and -52.4%; with KB-3-1, 0.649%. Moreover, the Potency entry in the assay on MCC-13, with MCC-26, with MKL-1, with MKL-2, in the assay on WaGa and with C33A was “inactive” in each case. Also, the Potency result in the assay on CASKI and in the assay with Es-2 was “inactive” throughout.

With `O=C(Nc1cccc(Nc2ncc(Br)c(NCCc3cnc[nH]3)n2)c1)N1CCCC1`, the Potency in the assay on CRL-7250 is 4.18 µM (active); with HaCat it was 9.35 µM (active); in the assay with KB-3-1, 1.32 µM (active); in the assay on NIH3T3 [1], 4.69 µM (active); in the assay with MKL-2, 5.9 µM (active); in the assay with UISO, 16.6 µM (active). The Potency with WaGa was 2.96 µM (active).

Take `CN1CCc2c(c3ccccc3n2Cc2ccc(C(=O)NO)cc2)C1`: the max response in the assay with CRL-7250 was -28.2% and -9.31%. Also, the Potency in the assay on KB-3-1 is 26.4 µM (active); in the assay on WaGa, 20.9 µM (active). The Potency entry in the assay with MCC-13, in the assay with MCC-26, with C33A, in the assay on CASKI, with Es-2 and in the assay on HeLa was “inactive” in each case.

Regarding `COc1ccc2c(c1OC)C(=O)OC2[C@H]1c2c(cc3c(c2OC)OCO3)CCN1C` (stereo partly specified), the Potency result in the assay with TAB165, with W2 and in the assay on MKL-2 was “inactive” in each case. Moreover, the Potency is 0.833 µM (active) with CRL-7250; 10.5 µM (active) in the assay on HaCat; 0.118 µM (active) with KB-3-1; 1.05 µM (active) with NIH3T3 [1]; 2.96 µM (active) with MCC-13; 0.469 µM (active) in the assay on UISO.
